# A number with no mark means an inactive call. Inconclusive results are not listed. Active and inactive are the calls of the source. Unless noted, the call rests on the fitted dose curve; in most records, active means well fitted curve in either direction with a large enough effect (not every such curve was filed as active); inconclusive means small, poorly fitted or top-dose-only effect, or another doubt; inactive means flat fitted curve, though single readings scatter.
# Key:
# [1] = target: Lysosomal acid glucosylceramidase (Homo sapiens) (UniProt P04062); experiment: Glucocerebrosidase-p2 (AID 348; in the data active means potency below about 10 µM; further: potency means the concentration at half of the fitted maximal effect); conditions: purified GBA, blue fluorogenic substrate, 40 min
# Sequence of Lysosomal acid glucosylceramidase (Homo sapiens) (P04062 whole entry, looked up): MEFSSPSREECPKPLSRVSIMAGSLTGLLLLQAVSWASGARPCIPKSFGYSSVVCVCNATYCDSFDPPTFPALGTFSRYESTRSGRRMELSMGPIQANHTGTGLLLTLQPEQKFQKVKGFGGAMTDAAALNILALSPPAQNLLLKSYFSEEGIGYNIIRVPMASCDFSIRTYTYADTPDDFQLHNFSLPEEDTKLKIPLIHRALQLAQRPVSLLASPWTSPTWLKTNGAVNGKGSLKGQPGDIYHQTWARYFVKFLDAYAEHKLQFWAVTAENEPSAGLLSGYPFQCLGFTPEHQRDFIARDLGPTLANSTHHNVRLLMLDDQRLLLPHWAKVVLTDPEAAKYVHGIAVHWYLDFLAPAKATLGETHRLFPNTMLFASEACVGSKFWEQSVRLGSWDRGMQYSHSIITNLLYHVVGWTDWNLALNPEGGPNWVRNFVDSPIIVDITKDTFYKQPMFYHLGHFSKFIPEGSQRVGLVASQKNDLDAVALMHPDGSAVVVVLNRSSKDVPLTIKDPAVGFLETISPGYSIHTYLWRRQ
# Method in brief: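 Normal human glucocerebrosidase (0.2 nM) with blue fluorogenic substrate (80 uM final) in citrate/phosphate pH 5.9 with 10mM sodium taurocholate, 0.01% tween-20; 40 min RT, NaOH/glycine stop; fluorescence Ex 365/Em 440; AC50 from a titration from 0.6 nM upwards.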
# [2] = AP1 Signaling Pathway (AID 357); conditions: ME-180 AP-1-bla reporter, EGF-induced, beta-lactamase ratio, 5 h; at 7.69 µM (top of the series) unless noted; further: on the % scale 0 is the no-effect control and ±100 the full control effect
# Method in brief: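 ME-180 cells with beta-lactamase reporter under AP-1 response element, stimulated with EC50 EGF; compounds tested in titration series, 5 h at 37 °C. CCF4 substrate added 2.5 h at room temperature; 460/530 nm emission ratio gave %activity and AC50.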
# [3] = target: Cytochrome P450 1A2 (Homo sapiens) (UniProt P05177); experiment: p450-cyp1a2 (AID 410; calls by dose curve; further: potency means the concentration at half of the fitted maximal effect;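 on activity change, negative = inhibition: -100% = full effect of reference inhibitor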); conditions: recombinant CYP1A2, luciferin-ME demethylation, luminescence; series mostly up to 57 µM
# Sequence of Cytochrome P450 1A2 (Homo sapiens) (P05177 whole entry, looked up): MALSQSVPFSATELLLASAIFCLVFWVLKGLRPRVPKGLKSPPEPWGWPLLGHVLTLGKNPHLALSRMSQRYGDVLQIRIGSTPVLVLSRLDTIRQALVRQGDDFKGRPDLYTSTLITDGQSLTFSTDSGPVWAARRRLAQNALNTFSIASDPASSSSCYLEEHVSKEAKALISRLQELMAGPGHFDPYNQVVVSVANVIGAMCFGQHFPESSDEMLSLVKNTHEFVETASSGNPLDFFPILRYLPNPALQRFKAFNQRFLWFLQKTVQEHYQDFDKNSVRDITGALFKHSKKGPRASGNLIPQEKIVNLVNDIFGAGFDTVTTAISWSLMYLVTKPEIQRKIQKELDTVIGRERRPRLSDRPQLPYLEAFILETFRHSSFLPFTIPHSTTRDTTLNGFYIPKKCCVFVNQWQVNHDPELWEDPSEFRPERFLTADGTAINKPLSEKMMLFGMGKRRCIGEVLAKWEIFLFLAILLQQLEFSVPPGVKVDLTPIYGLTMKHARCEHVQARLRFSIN
# Method in brief: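 Luminescent demethylation readout: Luciferin-ME (100uM, equal to Km) turned over by 20nM CYP1A2 for 60 min at room temperature after NADPH regeneration addition, following 10 min compound preincubation. Normalization used 57 uM furafylline as full inhibition.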
# [4] = NFAT Signaling Pathway (AID 444); conditions: Jurkat NFAT-bla M1, carbachol, beta-lactamase ratio, 5 h; at 7.69 µM (top of the series) unless noted;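 further: carbachol stimulus at about its EC50 of 1 µM final; on the % scale 0 is the no-effect control and ±100 the full control effect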
# Method in brief: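 Jurkat cells carrying an NFAT-driven β-lactamase reporter and co-transfected muscarinic M1 receptor were treated with compound plus carbachol (1 uM final, an EC50 level) for 5 h at 37 °C. CCF4 loading followed for 1 h at RT; 460/530 nm ratio gave %activity.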
# [5] = Stat Signaling Pathway (AID 446); conditions: ME-180 (cervical carcinoma) SIE beta-lactamase reporter, IL-6 stimulated, 5 h; at 7.69 µM (top of the series) unless noted;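 further: ME-180 cervical cancer cells given 40 pM IL-6 alongside compound; SIE-controlled beta-lactamase reporter measured as 460/530 nm FRET emission ratio; on the % scale 0 is the no-effect control and ±100 the full control effect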
# Method in brief: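 Normalization used AC90 stimulation (300 pM IL-6) and AC90 inhibition (125 nM pan-JAK inhibitor at 40 pM IL-6). The underlying signal is SIE-driven beta-lactamase in ME-180 cells after 5 h IL-6 exposure with compound.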
# [6] = target: Glucocorticoid receptor (Homo sapiens) (UniProt P04150); experiment: GR-EFC Redistribution (AID 451; calls by dose curve; further: potency means the concentration at half of the fitted maximal effect); conditions: CHO-K1 GR-EFC translocation, beta-gal luminescence, 2 h
# Sequence of Glucocorticoid receptor (Homo sapiens) (P04150 whole entry, looked up, the tested form may be a part): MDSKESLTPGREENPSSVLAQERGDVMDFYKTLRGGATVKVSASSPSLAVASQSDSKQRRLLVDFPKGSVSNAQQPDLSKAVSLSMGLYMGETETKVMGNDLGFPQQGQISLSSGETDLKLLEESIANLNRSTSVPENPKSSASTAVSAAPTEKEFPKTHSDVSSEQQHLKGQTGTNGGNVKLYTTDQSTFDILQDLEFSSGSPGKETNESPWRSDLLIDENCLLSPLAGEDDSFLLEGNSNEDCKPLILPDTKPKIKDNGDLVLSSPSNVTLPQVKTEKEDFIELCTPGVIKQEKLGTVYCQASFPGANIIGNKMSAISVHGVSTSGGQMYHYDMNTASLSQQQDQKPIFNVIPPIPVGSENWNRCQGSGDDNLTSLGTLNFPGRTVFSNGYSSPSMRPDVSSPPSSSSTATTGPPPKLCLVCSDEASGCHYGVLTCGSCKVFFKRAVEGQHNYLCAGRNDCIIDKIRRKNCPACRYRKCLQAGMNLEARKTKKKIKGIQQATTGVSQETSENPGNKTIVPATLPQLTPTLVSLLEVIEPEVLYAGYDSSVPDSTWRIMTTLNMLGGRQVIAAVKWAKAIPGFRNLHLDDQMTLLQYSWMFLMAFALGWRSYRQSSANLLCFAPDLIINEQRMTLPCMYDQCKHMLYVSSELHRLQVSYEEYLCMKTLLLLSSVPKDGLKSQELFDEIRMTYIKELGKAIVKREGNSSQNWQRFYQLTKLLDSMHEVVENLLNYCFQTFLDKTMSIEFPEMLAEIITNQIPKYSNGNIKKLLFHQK
# Method in brief: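 CHO-K1 cells stably expressing nuclear-localized β-gal enzyme acceptor and GR fused C-terminally to the enzyme donor fragment; ligand-driven nuclear translocation restores β-gal by complementation. Compounds titrated up to 46 uM final, 2 h at 37 °C; luminescence read.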
# [7] = target: Mitogen-activated protein kinase 10 (Mus musculus) (UniProt Q61831); experiment: JNK3 AlphaScreen Assay (AID 530); conditions: JNK3 lysate, c-Jun phosphorylation; series mostly up to 57.1 µM;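 further: kinase came from lysate of stimulated human HepG2 cells; signal reports phosphorylation of biotinylated GST-cJun 1-79 at Ser73 with 10 µM ATP; on the % scale 0 is the no-effect control and ±100 the full control effect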
# Method in brief: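 Phosphorylation of biotinylated GST-cJun(1-79) at Ser73 is measured by AlphaScreen proximity luminescence. Enzyme is JNK3 in HepG2 lysates activated with interleukin-1beta and tumor necrosis factor alpha; ATP is 10 uM final.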
# [8] = target: 3',5'-cyclic-AMP phosphodiesterase 4B (Homo sapiens) (UniProt Q07343); experiment: qHTS Assay for Inhibitors of PDE-IV (AID 607; active means well fitted activation curve with a large enough effect in the main read-out, with a control signal flat, not every such curve was filed as active; further: % of control where 0% means no effect); conditions: HEK293 ACTOne CNG channel cells, membrane potential fluorescence; series mostly up to 22.9 µM
# Sequence of 3',5'-cyclic-AMP phosphodiesterase 4B (Homo sapiens) (Q07343 whole entry, looked up): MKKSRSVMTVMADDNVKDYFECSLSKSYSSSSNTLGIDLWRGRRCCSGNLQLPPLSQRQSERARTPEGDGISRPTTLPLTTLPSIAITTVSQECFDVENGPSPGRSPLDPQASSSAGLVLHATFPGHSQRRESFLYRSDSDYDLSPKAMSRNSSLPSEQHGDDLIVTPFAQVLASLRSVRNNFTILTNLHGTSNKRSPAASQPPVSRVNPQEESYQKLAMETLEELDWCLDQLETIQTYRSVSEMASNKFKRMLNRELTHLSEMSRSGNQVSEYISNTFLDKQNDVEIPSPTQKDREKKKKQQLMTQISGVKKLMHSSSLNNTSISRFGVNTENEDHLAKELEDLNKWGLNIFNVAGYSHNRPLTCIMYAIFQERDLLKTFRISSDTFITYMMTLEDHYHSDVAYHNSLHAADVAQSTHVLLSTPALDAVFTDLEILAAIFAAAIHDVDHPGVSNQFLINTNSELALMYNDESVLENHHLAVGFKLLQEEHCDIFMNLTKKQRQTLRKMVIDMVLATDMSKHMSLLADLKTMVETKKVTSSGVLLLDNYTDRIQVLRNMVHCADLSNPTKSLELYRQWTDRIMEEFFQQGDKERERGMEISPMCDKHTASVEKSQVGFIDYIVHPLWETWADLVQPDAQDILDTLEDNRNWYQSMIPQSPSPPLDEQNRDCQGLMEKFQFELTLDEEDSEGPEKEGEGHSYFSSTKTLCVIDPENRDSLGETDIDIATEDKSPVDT
# Method in brief: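 HEK293 ACTOne cells with CNG channel (1000/well), endogenous PDE4; membrane potential dye, compounds up to 22.9 uM final. Fluorescence Ex 535/Em 590; RO 20-1724 (100 uM final) as reference.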
# [9] = target: Cytochrome P450 3A4 (Homo sapiens) (UniProt P08684); experiment: qHTS Assay for Inhibitors and Substrates of Cytochrome P450 3A4 (AID 884; active means well fitted curve in the direction sought with a large enough effect; an effect the other way counts as inactive or inconclusive; further: on the % scale 0 is the no-effect control and ±100 the full control effect; nearly all actives have a fitted effect of over 50% in size); conditions: recombinant CYP3A4, Luciferin-PPXE luminescence; series mostly up to 57.1 µM
# Sequence of Cytochrome P450 3A4 (Homo sapiens) (P08684 whole entry, looked up): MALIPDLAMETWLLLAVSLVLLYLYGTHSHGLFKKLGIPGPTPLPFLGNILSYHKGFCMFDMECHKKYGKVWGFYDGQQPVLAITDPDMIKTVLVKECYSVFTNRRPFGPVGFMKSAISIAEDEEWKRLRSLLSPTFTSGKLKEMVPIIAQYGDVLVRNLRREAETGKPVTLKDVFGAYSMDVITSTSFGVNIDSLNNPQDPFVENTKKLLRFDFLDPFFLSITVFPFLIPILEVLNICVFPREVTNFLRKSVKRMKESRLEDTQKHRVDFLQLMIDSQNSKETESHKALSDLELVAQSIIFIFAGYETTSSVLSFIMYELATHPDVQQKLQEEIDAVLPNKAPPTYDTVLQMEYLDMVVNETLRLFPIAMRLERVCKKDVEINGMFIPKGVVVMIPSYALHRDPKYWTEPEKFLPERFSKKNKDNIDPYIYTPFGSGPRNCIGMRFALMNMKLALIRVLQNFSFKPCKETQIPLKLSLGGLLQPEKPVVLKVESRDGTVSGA
# Method in brief: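 Luminescent readout of luciferin produced by CYP3A4 (20 nM) dealkylation of Luciferin-PPXE, 25 uM (its KM). NADPH-driven reaction ran 60 min at RT after 10 min compound preincubation; data scaled to 57 uM ketoconazole as 100% inhibition.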
# [10] = target: Cytochrome P450 3A4 (Homo sapiens) (UniProt P08684); experiment: qHTS Assay for Activators of Cytochrome P450 3A4 (AID 885; active means well fitted curve in the direction sought with a large enough effect; an effect the other way counts as inactive or inconclusive; further: nearly all actives have a fitted effect of over 65% in size; further: potency means the concentration at half of the fitted maximal effect); conditions: recombinant CYP3A4, Luciferin-PPXE luminescence, 60 min; series mostly up to 57.1 µM
# Method in brief: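 Human CYP3A4 dealkylates Luciferin-PPXE to luciferin, which luciferase detection converts to light. Substrate was at its KM (25uM), buffer 200mM KPO4, reaction 60 min at RT.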
# [11] = Primary qHTS for small molecule stabilizers of the endoplasmic reticulum resident proteome: Secreted ER Calcium Modulated Protein (SERCaMP) assay (AID 1508630; active means well fitted curve in the direction sought with a large enough effect; an effect the other way counts as inactive or inconclusive; further: on the % scale 0 is the no-effect control and ±100 the full control effect); conditions: SH-SY5Y GLuc-SERCaMP (Gaussia luciferase released on ER calcium loss) secretion, thapsigargin, luminescence; series mostly up to 38.4 µM
# Method in brief: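 The SH-SY5Y reporter protocol was run at 3 concentrations up to 38.3 uM (primary) or 11 concentrations (follow-up): 16 h compound, 100 nM thapsigargin for 4 h, then extracellular luciferase luminescence.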
SMILES,Potency [1],"activity change, negative = inhibition [2]",Potency [3],"activity change, negative = inhibition [4]","activity, negative = inhibition [5]",Potency [6],Potency [7],Potency [8],Potency [9],Potency [10],outcome [11]
O=C(c1cccc(F)c1)N1CCC2(CC1)CCN(c1ncccn1)CC2,> 11.4 µM,-6.18%,10 µM (active),2.49%,-11.5%,> 46 µM,inactive,inactive,inactive,7.94 µM (active),inactive
CC(=O)N1CCC2(CCCN(c3cccc(-c4ccccc4)c3)C2)CC1,> 11.4 µM,-12.3%,5.01 µM (active),-0.641%,-8.45%,> 46 µM,inactive,inactive,–,inactive,inactive
Cn1cccc1C(=O)N1CCC2(CC1)CCN(c1ncccn1)CC2,> 11.4 µM,0.908%,inactive,5.08%,-4.72%,> 46 µM,inactive,inactive,inactive,–,inactive
O=C(Nc1cccc(F)c1)N1CCC2(CC1)CCN(C(=O)c1ccco1)CC2,> 11.4 µM,-3.88%,inactive,4.6%,4.97%,> 46 µM,inactive,inactive,inactive,–,inactive
O=C(c1ccco1)N1CCC2(CC1)CCN(c1ccc(-c3ccccc3)cc1)CC2,> 11.4 µM,-1.18%,inactive,17.6%,-2.58%,> 46 µM,inactive,inactive,inactive,–,inactive

# — PubChem BioAssay (NCATS)
